{
  "source": "PubChem BioAssay (EPA / NIEHS)",
  "note": "Results filed as inconclusive are left out. The source made the active and inactive calls. Rule for the calls: active = hit-call score of the fitted dose curve at least 0.9, where 1 is the maximum; inconclusive = response in the unintended direction; inactive = score below 0.9.",
  "data": [
    {"molecular_target": "Estrogen-related receptor gamma (Homo sapiens) (UniProt P62508)", "sequence (P62508 whole entry, looked up, the tested form may be a part)": "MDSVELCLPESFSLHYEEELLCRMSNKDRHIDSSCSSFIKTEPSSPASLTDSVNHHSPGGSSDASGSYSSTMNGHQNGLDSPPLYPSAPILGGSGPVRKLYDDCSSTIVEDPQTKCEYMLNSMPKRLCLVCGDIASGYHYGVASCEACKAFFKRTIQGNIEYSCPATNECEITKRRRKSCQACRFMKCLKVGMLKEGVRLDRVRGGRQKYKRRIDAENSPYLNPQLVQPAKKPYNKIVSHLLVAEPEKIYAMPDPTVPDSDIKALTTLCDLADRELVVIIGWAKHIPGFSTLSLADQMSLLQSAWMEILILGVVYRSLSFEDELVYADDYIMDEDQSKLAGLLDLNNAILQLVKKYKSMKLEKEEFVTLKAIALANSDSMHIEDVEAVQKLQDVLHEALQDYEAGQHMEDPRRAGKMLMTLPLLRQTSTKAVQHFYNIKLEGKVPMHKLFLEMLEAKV", "experiment": "ATG_ERRg_TRANS: Attagene TRANS-FACTORIAL HepG2 Assay for human Estrogen-Related Receptor gamma (ERRg) (AID 2282977);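 note: hits increase reporter signal over DMSO so potencies reflect activators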", "details": "HepG2 Attagene TRANS reporter, ERRg transactivation", "method_in_brief": "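Transfect HepG2 with multiple GAL4-UAS reporter transcription units; dose chemicals 24 h; isolate RNA, reverse-transcribe with oligo(dT), PCR-amplify, label with 6-FAM, digest with HpaI; size fragments by capillary electrophoresis. DMSO serves as negative control.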", "values": [
      {"smiles": "OCCNCCO", "outcome": "inactive"},
      {"smiles": "NNC(=O)c1ccncc1", "outcome": "inactive"},
      {"smiles": "CCCOc1ccc(S(=O)(=O)N2CCN(CC)CC2)cc1-c1nc2c(CC)n(Cc3ccccn3)nc2c(=O)[nH]1", "outcome": "inactive"},
      {"smiles": "OC(Cn1cncn1)(Cn1cncn1)c1ccc(F)cc1F", "outcome": "inactive"},
      {"smiles": "c1ccc2cc3ccccc3cc2c1", "outcome": "inactive"},
      {"smiles": "OCc1ccccc1", "outcome": "inactive"},
      {"smiles": "Cc1nc(-c2ccccn2)ncc1C(=O)Nn1cc(C)c2cc(F)ccc21", "outcome": "inactive"},
      {"smiles": "Cc1nccn1-c1ccc(Sc2cccc(C3(C(N)=O)CCOCC3)c2)cc1", "outcome": "inactive"},
      {"smiles": "O=C(NO)C1(NS(=O)(=O)c2ccc(Oc3ccc(F)cc3)cc2)CCOCC1", "outcome": "inactive"},
      {"smiles": "CCOc1ccc2[nH]cc(C(=O)NCc3ccccc3)c(=O)c2n1", "outcome": "inactive"}
    ]}
  ]
}
